RE007 growth inh: less growth of the S. pombe RE007 Vpr strain; AID 651644; S. pombe RE007 Vpr strain, BacTiter-Glo ATP luminescence, 24 h; Potency, µM (top dose mostly 92.2 µM), inactives show top-dose activity change, negative = less growth, usual class: inhibitors; actives 0.21% (n = 360,000); active means well fitted falling curve with a large enough effect; inconclusive means small, poorly fitted or top-dose-only effect; inactive means no such curve, though single readings can be large or run the other way; further: potency means the concentration at half of the fitted maximal effect; on the % scale 0 is the no-effect control and ±100 the full control effect; nearly all actives have a fitted effect of over 50% in size
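Fission yeast RE007 carrying one integrated HIV-1 vpr copy, seeded at OD 0.01 in PMG+AL medium with 23 nL pinned compound. Grown 24 h at 30 degrees; viability read by BacTiter-Glo luminescence after 5 min.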
LmPK inh: LmPK (Leishmania mexicana) enzyme inhibition; actives 0.37% (n = 290,000); purified LmPK, Kinase-Glo ATP luminescence, 1 h; Potency, µM (top dose mostly 57.5 µM), inactives show at the highest dose activity change, negative = inhibition, actives largely listed as inhibitors; AID 1721; Q27686; active means well fitted curve in the direction sought with a large enough effect; inconclusive means small, poorly fitted or top-dose-only effect, or another doubt; inactive means no such curve, though single readings can be large; an effect the other way counts as inactive or inconclusive; further: potency means the concentration at half of the fitted maximal effect; on the % scale 0 is the no-effect control and ±100 the full control effect
Target sequence (Q27686 whole entry, looked up): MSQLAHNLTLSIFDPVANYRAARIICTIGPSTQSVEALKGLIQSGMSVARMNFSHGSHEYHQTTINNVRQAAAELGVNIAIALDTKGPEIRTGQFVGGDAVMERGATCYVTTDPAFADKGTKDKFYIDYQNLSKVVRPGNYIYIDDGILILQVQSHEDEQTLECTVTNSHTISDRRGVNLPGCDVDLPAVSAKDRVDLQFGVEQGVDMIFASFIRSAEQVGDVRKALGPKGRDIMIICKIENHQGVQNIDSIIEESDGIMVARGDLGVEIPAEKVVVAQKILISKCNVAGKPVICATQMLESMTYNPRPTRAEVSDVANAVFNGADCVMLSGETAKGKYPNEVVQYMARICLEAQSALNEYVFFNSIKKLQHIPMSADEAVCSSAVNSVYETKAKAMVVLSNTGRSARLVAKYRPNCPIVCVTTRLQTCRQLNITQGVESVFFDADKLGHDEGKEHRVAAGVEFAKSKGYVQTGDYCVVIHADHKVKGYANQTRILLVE
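ATP generated from ADP (0.1 mM) and PEP (0.5 mM) by 0.1 nM LmPK over 1 h at room temperature (pH 7.2 imidazole buffer) was detected by coupled luciferase luminescence. Values were normalized to uninhibited and no-enzyme wells.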
NS1 inh: influenza NS1 inhibition | Potency, µM (highest dose often 46.1 µM), inactives show top-dose activity, positive = more growth | actives 0.4% (n = 270,000) | AID 2326; further: potency means the concentration at half of the fitted maximal effect; actives are rising curves; nearly all actives have a fitted effect of over 50% in size
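A cell-based growth assay was used: compounds that relieve NS1-induced slow growth of budding yeast raise OD600. Assay medium was yeast nitrogen base with ammonium sulphate and -URA supplement, pH 6.0, with 2% galactose.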
Tb PYK inh: T. brucei pyruvate kinase inhibition; Potency, µM (series often up to 76.8 µM), inactives show at the highest dose activity, negative = inhibition, actives largely listed as inhibitors; AID 624173; TbPYK enzyme, Kinase-Glo Plus ATP luminescence, 45 min; Q57TT1; actives 0.12% (n = 410,000); active means well fitted curve in the direction sought with a large enough effect; inconclusive means small, poorly fitted or top-dose-only effect, or another doubt; inactive means no such curve, though single readings can be large; an effect the other way counts as inactive or inconclusive; further: potency means the concentration at half of the fitted maximal effect; on the % scale 0 is the no-effect control and ±100 the full control effect; nearly all actives have a fitted effect of over 50% in size
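In this concentration-response screen, enzyme-free wells defined baseline while DMSO plates tracked drift. Each reaction combined TbPYK, substrate, compound and 130 uM ADP for 45 min at room temperature. Kinase-Glo Plus luminescence gave the signal.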
NS1 inh valid: validation of influenza NS1 protein function inhibitors; shares compounds with NS1 inh; influenza NS1 function cell assay, 15-point titration; activity change, negative = inhibition, % at 32.9 µM; 1,400 tested, under 10 active; AID 492980; further: 0% is about no effect
Flu PR8 replic: influenza virus titer reduction, NS1 project; virus titer (log TCID50), log10 TCID50 at 5 µM; MDCK infected influenza A/PR/8/34, virus titer TCID50; stronger effect = lower value; shares compounds with NS1 inh; actives 30% (n = 95); call rule not given here
* = called active by the depositor; [ ] = remark or other dose. Rows were chosen to be rich in hits. Some 0.77% of all compounds tested hit in one or more screens of this group. Unless noted, the call rests on the fitted dose curve.

How did CC(C)(C)NC(=O)NC(=O)CN1CCN(c2cccc(Cl)c2)CC1 do in these assays?
RE007 growth inh: -5.9%; LmPK inh: -0.5%; NS1 inh: 7.94µM*; Tb PYK inh: -6.7%; NS1 inh valid: -25.8; Flu PR8 replic: 8.33

How did CCOc1cc(/C=N/Nc2nc(-c3cccc(S(=O)(=O)N4CCCC4)c3)cs2)ccc1O do in these assays?
RE007 growth inh: -8.7%; LmPK inh: -0.1%; NS1 inh: 10µM*; Tb PYK inh: 1.3%; NS1 inh valid: 18.9

Results for O=c1c2c3nc4ccccc4nc3n(Cc3ccccc3)c2ncn1Cc1ccco1 ?
RE007 growth inh: 29.6%; LmPK inh: 2.2%; NS1 inh: 15.8µM*; Tb PYK inh: -18.2%; NS1 inh valid: -14.3

Results for CCOc1cc(C#N)c(NC(=O)CSc2nnnn2-c2ccc(OC)cc2)cc1OCC ?
RE007 growth inh: -15.2%; LmPK inh: -1.8%; NS1 inh: inconclusive; Tb PYK inh: -13.8%; NS1 inh valid: -1.6

How did Cc1cccc(CC(=O)Nc2cc(=O)n(C)c(=O)n2C)c1 do in these assays?
RE007 growth inh: -1.9%; LmPK inh: -3.4%; NS1 inh: inconclusive; Tb PYK inh: -8.8%; NS1 inh valid: -7.4

How did Cc1ccccc1-c1nc2ccccc2c(=O)n1/N=C/c1ccccc1[N+](=O)[O-] do in these assays?
RE007 growth inh: -5.2%; LmPK inh: -0.1%; NS1 inh: 3.16µM*; Tb PYK inh: -16.2%; NS1 inh valid: 16.2

How did O=C(N/N=C/c1ccc(Cl)c([N+](=O)[O-])c1)c1cc(-c2ccc3c4c(cccc24)CC3)n[nH]1 do in these assays?
RE007 growth inh: 0.3%; LmPK inh: 3.7%; NS1 inh: 5.01µM*; Tb PYK inh: -3.8%; NS1 inh valid: -1.3

Results for CN(CC(=O)Nc1sccc1C#N)C1CCCCC1 ?
RE007 growth inh: -4.2%; LmPK inh: 1.2%; NS1 inh: 7.94µM*; Tb PYK inh: -2.0%; NS1 inh valid: -13.6

What do the screens show for `Cn1c(O)c(C=NCc2ccco2)c(=O)n(C)c1=O`?
RE007 growth inh: 4.8%; LmPK inh: 7.2%; NS1 inh: 8.91µM*; Tb PYK inh: 2.3%; NS1 inh valid: -13.5

What do the screens show for `CCOc1cc(C#N)c(-n2nnc3c(sc4nc(C)cc(C)c43)c2=O)cc1OCC`?
Tb PYK inh: -12.5%

Results for CCNC(=S)NCc1ccc2[nH]c(C)cc2c1 ?
RE007 growth inh: 0.8%; LmPK inh: -1.4%; NS1 inh: 11.2µM*; Tb PYK inh: -5.8%; NS1 inh valid: 20.2

How did Cn1cc(C(=O)N2CCN(C(=O)c3ccco3)CC2)c2c3ccccc3n(C)c2c1=O do in these assays?
RE007 growth inh: 9.8%; LmPK inh: 2.8%; NS1 inh: 3.98µM*; Tb PYK inh: -3.6%; NS1 inh valid: -7.0

What do the screens show for `CC(C(=O)O)c1ccc2c(c1)CC(=O)c1ccccc1S2` (stereo not drawn)?
Tb PYK inh: -0.8%

Results for COc1ccc2c(c1)c(C(C)=O)c(C)n2CCc1ccc(OC)c(OC)c1 ?
RE007 growth inh: -2.7%; LmPK inh: 3.3%; NS1 inh: -5.9%; Tb PYK inh: 4.1%

Results for OCC1OC([S-])[C@H](O)C(O)C1O.[Au+] (stereo partly drawn) ?
Tb PYK inh: -10.6%

Results for CCOC(=O)C1CCN(C(=O)CS(=O)Cc2nc(-c3ccc(C)cc3)oc2C)CC1 (stereo not drawn) ?
RE007 growth inh: 0.1%; LmPK inh: 0.1%; NS1 inh: 11.2µM*; Tb PYK inh: 1.5%; NS1 inh valid: -0.2; Flu PR8 replic: 8

Results for N=c1c2c(n(Cc3ccc(F)cc3)c3c1CCC3)CCC2 ?
RE007 growth inh: 0.2%; LmPK inh: 5.1%; NS1 inh: 1µM*; Tb PYK inh: 0.3%; NS1 inh valid: -29.3

What do the screens show for `CCn1c2ccccc2c2cc(NC(=O)COC(=O)c3cccc(S(=O)(=O)NC)c3)ccc21`?
RE007 growth inh: -1.1%; LmPK inh: -2.1%; NS1 inh: 10µM*; Tb PYK inh: -8.1%; NS1 inh valid: 1.9; Flu PR8 replic: 7.33*

Results for COc1ccccc1NS(=O)(=O)c1ccc(Cl)c(NC(=S)NC(=O)C2CCCC2)c1 ?
RE007 growth inh: 5.5%; LmPK inh: -0.1%; NS1 inh: 12.6µM*; Tb PYK inh: -9.4%; NS1 inh valid: 29.8

Results for COc1ccc(C(=O)CCN2CCN(c3ccccc3OC)CC2)cc1 ?
RE007 growth inh: inconclusive; LmPK inh: -5.0%; Tb PYK inh: -2.0%

How did Cc1nn(-c2ccccc2)c2sc(-c3n[nH]c(=S)o3)cc12 do in these assays?
RE007 growth inh: -26.3%; LmPK inh: -4.7%; NS1 inh: 2.51µM*; Tb PYK inh: -20.0%; NS1 inh valid: inconclusive

How did CCOc1ccc(CCNC(=O)c2ccc3c(c2)nc2n3CCOC2)cc1OCC do in these assays?
Tb PYK inh: -1.9%

How did CON(C)c1nc(Oc2ccc(=O)[nH]n2)nc(N(C)C)n1 do in these assays?
RE007 growth inh: 13.0%; LmPK inh: -6.8%; NS1 inh: inconclusive; Tb PYK inh: 14.2%; NS1 inh valid: 25.8

What do the screens show for `CC(C)(C)NC(=O)c1ccccc1-c1nc2ccccc2s1`?
RE007 growth inh: -0.4%; LmPK inh: 9.9%; NS1 inh: inconclusive; Tb PYK inh: 1.6%; NS1 inh valid: 15.8; Flu PR8 replic: 8.5

What do the screens show for `COc1ccc(N=C2SC(CC(=O)Nc3ccccc3OC)C(=O)N2Cc2ccco2)cc1` (stereo not drawn)?
RE007 growth inh: -2.5%; LmPK inh: 2.9%; NS1 inh: 10µM*; Tb PYK inh: -2.9%; NS1 inh valid: -13.6

Results for CC[C@H](OC(C)=O)C(C[C@H](C)NC)(c1ccccc1)c1ccccc1 ?
Tb PYK inh: -4.6%[157 µM]

What do the screens show for `Cc1ccc(C(=O)O)cc1NC(=S)NC(=O)C(c1ccccc1)c1ccccc1`?
RE007 growth inh: 10.0%; LmPK inh: -4.9%; NS1 inh: inconclusive; Tb PYK inh: -5.6%; NS1 inh valid: 5.8

Results for CCOC(=O)C1(Cc2cccc(OC)c2)CCCN(C(=O)CCN2CCCO2)C1 (stereo not drawn) ?
RE007 growth inh: 8.5%; LmPK inh: -3.6%; NS1 inh: inconclusive; Tb PYK inh: -1.2%; NS1 inh valid: -14.7

What do the screens show for `COc1cc(/C=N/NC(=O)c2sc3nc(C)cc(C)c3c2N)ccc1O`?
RE007 growth inh: -1.8%; LmPK inh: -1.7%; NS1 inh: inconclusive; Tb PYK inh: -8.9%; NS1 inh valid: 4.6

How did Cc1ccc(S(=O)c2snnc2C)cc1 (stereo not drawn) do in these assays?
RE007 growth inh: 6.8%; LmPK inh: -5.2%; NS1 inh: 2.1%; Tb PYK inh: -3.2%
